Measurements taken from PMC13494018.
Unmarked numbers belong to inactive results. The rule behind the calls is not given here.

Molecular target: VTCN1, Q7Z7D3
Sequence (Q7Z7D3 whole entry): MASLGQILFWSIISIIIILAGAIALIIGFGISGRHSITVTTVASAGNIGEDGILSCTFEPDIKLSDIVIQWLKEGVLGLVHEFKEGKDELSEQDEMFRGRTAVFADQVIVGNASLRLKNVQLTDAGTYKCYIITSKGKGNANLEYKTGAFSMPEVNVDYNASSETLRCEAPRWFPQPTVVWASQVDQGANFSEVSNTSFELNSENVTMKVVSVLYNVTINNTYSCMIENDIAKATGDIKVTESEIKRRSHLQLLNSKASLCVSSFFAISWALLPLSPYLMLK

Row | Binder | binding in a display sort
1 | d4r3_design_ppi_225_dldesign_0_cycle1_af2pred (protein) AADAALAAAAAEELAKARSLATEALLYAKKGKVEEAKKLLEEAEKALKKAEELAAAASPEVQARAKKAIEGVKKKIEEAKKAIKEK | not found
2 | d4r3_design_ppi_239_dldesign_0_cycle0_af2pred (protein) EEKAKEAEKKSKEYREKARELAEDVRNPELGRERAREEGKKTEEEIEAWLAEKAKEAQELRQESAEYDAKAIILK | not found
3 | d4r3_design_ppi_239_dldesign_0_cycle1_af2pred (protein) MEEAEKALKKAEELRAEAKRLGEIVSNPELGKKEAAKAGKKTPEEIEAWLKEVAAKAQELREEAAEYEAKAIRIK | not found
4 | d4r3_design_ppi_258_dldesign_0_cycle1_af2pred (protein) AAEEARKAKIQKMADRLLELSKKYGISLEDMKDMMSFSATDPADKAVGLALLDAGHAELAAAKAAEAARAEALAA | not found
5 | d4r3_design_ppi_266_dldesign_0_cycle0_af2pred (protein) MEEKGNEVIERAKKKLEEGKKLAKEGELLKGYALAQSAEARAENAAEAAEKAGLEEVAKKAKEVAKEAKAAAEEIEKKRKEAEA | not found
6 | d4r3_design_ppi_270_dldesign_0_cycle1_af2pred (protein) SAEEEKKKLLAIADEYAAKVKEAAADLEKAGAVLKEGITELVKLGAPNSVIAYLISKAVKAVGSKIMPYADEAIDEALKA | not found
7 | d4r3_design_ppi_300_dldesign_0_cycle0_af2pred (protein) SAEELAKKAKEEVEKAEKEAEEAAAKDKKAGAAKYAEAAQLAYQKAGELDASKENKEEAEEMRERGRELAKKARELEA | not found
8 | d4r3_design_ppi_300_dldesign_0_cycle1_af2pred (protein) SSAELTKEAKAKVEAAGAAADAAAAADPAAGAAAYTEAAQLALQESAKLDASKENKEAAEEMRKKGKEFAAKAKALRA | not found
9 | d4r3_design_ppi_308_dldesign_0_cycle1_af2pred (protein) MEAEKKAEKALEELKKAAKKLEELAKKGGSVEEAEELNEKVLELRSEAKFYASKADEEFGKKVKEEAKKALEKAREAYKKLKE | not found
10 | d4r3_design_ppi_381_dldesign_0_cycle1_af2pred (protein) GSSDELEKKTETKAYRSLSTKKAKEYSKDKELVKKIEEEAKTYEGALKARKETEEIVKEVKKKEEEEKKKKE | not found
11 | d4r3_design_ppi_383_dldesign_0_cycle0_af2pred (protein) SSLASELNEKKAEERGLEYAKKRLDEKAKKALELAKQVPEVAAEVKKLVDEGKALLEKGDIGGAFAKMDEALKLAEKALAA | not found
12 | d4r3_design_ppi_402_dldesign_0_cycle1_af2pred (protein) EEEEKKKAEELKKFLEEQNKKRKEVAELAKKYPEVAPYAKAYAKAQNEAFEYYDVDKEKSAKALAEAEKYEAKINALLAKL | not found
13 | d4r3_design_ppi_464_dldesign_0_cycle1_af2pred (protein) SVSLEEQEARALARTYAEIAEKKIKEAPKDKELAEKIAKEVLEEAKKAAKDLPEYEEYTIELAEKRLKEILEKYAKKA | not found
14 | d4r4_design_ppi_2_dldesign_0_cycle0_af2pred (protein) DEKAKKMAEEARKAAEEGRKALKEARKLAKEGELEKAAKLAEETAKKAEEKAKEAEKLSKKVAPEALRLLGVADAAKTAAEEFKKKL | not found
15 | d4r4_design_ppi_2_dldesign_0_cycle1_af2pred (protein) DEKAKKAAEEAKKVAKEGREKLKEAEKLMKEGKYKEAAKLAAEVAKKAKEKAEEAEKISKSVAPYALLLENVADAAKALAKEAKEKI | not found
16 | d4r4_design_ppi_34_dldesign_0_cycle0_af2pred (protein) VQKLIDEAAQEIQEARAHISGAEQYVLMGKEYLPEAKKDLEEAEKHIKKAKELTKKAKEAGADEEEIKKLEKAIEKAEARLEEVKKMM | not found
17 | d4r4_design_ppi_34_dldesign_0_cycle1_af2pred (protein) AEELVKEAAKHIQEARSLINAAEQYVKLGKEKLEEAKEDLKKAEEHIEKAKELAKKAKEAGADEEDVKKLEEAIEKAKKKLEEVKKLI | not found
18 | d4r4_design_ppi_44_dldesign_0_cycle1_af2pred (protein) AKAKEEGKKLAKEATEEAKKLLDKAKEEVKKGGTYEEVKKYVDKGKEAAKKYGAKAKELPETAADVAKVIQDFYEESNEALAEAKRL | not found
19 | d4r4_design_ppi_58_dldesign_0_cycle0_af2pred (protein) EEELKKAKEEAEKAIKEAEEAAKKIEEGEAREGVKKIREIKKKLEEKGKESTPEAKKIYKEAAKKIAEIAHEGLEKRAEKKAK | not found

Row | Binder | binding in a display sort
20 | d4r4_design_ppi_58_dldesign_0_cycle1_af2pred (protein) MEELKKAEEEAKKAVEEAKKYAELIAEGKSEEGIEKIKKIAEELKKKGKETTPEAAKIYEKAVKEIAKIAHEGLEKRAEKEAK | not found
21 | d4r4_design_ppi_79_dldesign_0_cycle1_af2pred (protein) AGKAAYEKLKANMERREKKAEEAEKKDKKLGKFEAEKGIEFSKHAAEAAKKKAAEDPAYKEAAKYAKEAEEKFKKKLKELEK | not found
22 | d4r4_design_ppi_87_dldesign_0_cycle0_af2pred (protein) AEENKAEGAKEAAEDAIEAALKKAEEDPEEGLKAAEKVKERVKKRAEEVEETEYGKKVGKEIKKKAEKALKEIEKKAKAAKAAK | not found
23 | d4r4_design_ppi_90_dldesign_0_cycle1_af2pred (protein) MTKEEAERMIKILKERLEKIKKAGKEKGEEMQKIAKELEEALKKAEEAFKKDPEKAGAYFQEARQIAAEGEFKEK | not found
24 | d4r4_design_ppi_102_dldesign_0_cycle1_af2pred (protein) EEEKVKKAAEKAIKLAKETAEKAYKAAKKVKDKEYKEKFKEITLLALEAKALARAGKALGNKELVEAAKKLAEEAKEKLEKLEKEAE | not found
25 | d4r4_design_ppi_105_dldesign_0_cycle1_af2pred (protein) MEEIKKEVEETTKKAKEKLKELEKEAEKAGVKEAVEVAKKGKEKVEKLAKKAEKAVKEGNKNYALAKIDAIKDTTEAAEKQVKKLIKA | not found
26 | d4r4_design_ppi_123_dldesign_0_cycle0_af2pred (protein) SEAEKKTKEAAKLAYEAAKSNPEKGREYRKKAGELIATLSPEEAKKAAAEAQDAYAEGRAEKKLEELKKREEEK | not found
27 | d4r4_design_ppi_123_dldesign_0_cycle1_af2pred (protein) AAEAAKAAAAAALAKKAAQSSPEKARAYRKEAGALIAELSPAAAAAAAAAAQDAYADGVAEKVLSELEEKKKKE | not found
28 | d4r4_design_ppi_128_dldesign_0_cycle0_af2pred (protein) ESEKKYKELKEELEKAYKEAKKAILEASKLKPEEAKKKMEEILEEFKKKAYELISKALEQSADYGRELAKLAQEYYKELEELAKKLL | not found
29 | d4r4_design_ppi_128_dldesign_0_cycle1_af2pred (protein) SSAEQAAKLRAELDAAAAAAAAAIAAAAGLTPAAAAAASAATIAAYKATASALIDAAFELSSDYGRSIAKAAKEKLAALEAQAAALA | not found
30 | d4r4_design_ppi_129_dldesign_0_cycle1_af2pred (protein) MEKVTEARDVALEAAGILELAGIKVPEYRKELSEKAKEAIREVAEAGREALEKGEEEYEKLEKVAEKVYKEAKKKAEEALKKKE | not found
31 | d4r4_design_ppi_157_dldesign_0_cycle1_af2pred (protein) SKEEARKRGLESAEELKELVEEGIPVEAVGAIAASDVEWLMKYPYGEYAAEALIEALEKYNPVMGEKAREAYEEAKERKAK | not found
32 | d4r4_design_ppi_180_dldesign_0_cycle1_af2pred (protein) DDFEKALEELKKAGELLPEAAEIAEEAIKKATASKDLKEAAKILLEAAKKIAKIAKEAGNEEAAKAAAAAAQYARQLKAAA | not found
33 | d4r4_design_ppi_213_dldesign_0_cycle1_af2pred (protein) GALEEAKKLVEEAAKLAEEGKLEEAKEKLKKAMDLAAEHEDPEVVREIAREAKKIVELAEKKKKEKEEKEKKEK | not found
34 | d4r4_design_ppi_222_dldesign_0_cycle1_af2pred (protein) SLEKLKEYLENAEKERKKVLEAAKEARELAKKGEEEEAKKYLGNAVTDARLNLNEAAYDAGLDTSIGNKLAKEFGAEGEKIFK | not found
35 | d4r4_design_ppi_225_dldesign_0_cycle0_af2pred (protein) AELRERAEAAERRFEAAKARLKEALEKGDKSRAYGEAFRLKHIAEVARRLAAEVRAAATTEEQRELAERLEELAREAEALAEEALKK | not found
36 | d4r4_design_ppi_225_dldesign_0_cycle1_af2pred (protein) DELREQAERAKKRFEEAEKKLKEALEKGDKKEAIKYAERLKHLAEVAEKLAEEVEAAATNPETKELAERLKELAKRAKKLAEEALKK | not found
37 | d4r4_design_ppi_227_dldesign_0_cycle1_af2pred (protein) GFKTKATAESGYERMKSIYEAFAKLGPKSPIYKEGAEKMKEYAEKLKELENSTEEEIEKLSKEGIEVGKKLKAEAEAK | not found
38 | d4r4_design_ppi_229_dldesign_0_cycle0_af2pred (protein) EKEEKIKKAKELAEKAKELAKKLKEAGEKDLEKAKKLLKEAREAAKKAIELAKEAGDEELAKKASDEQAKAQEAYAEAKAK | not found
